Data reported in the supplement of paper PMC10849652.
Targets with a hit are over-represented here; the source holds about 8,800 in all. About 0.5% of all pairs of compound and target were hits.

Tests used:
Assay in all cases: log2 fold change, soluble protein after heating vs DMSO (PISA); higher = thermal stabilisation; K562 lysate, 10 uM; active = over 0.2 and 3.5 SD of the protein, either way, in both replicates (recomputed)
[1] = compound: C1=CC=C(C=C1)[C@H](COC2=CC3=C(C=C2)NC(=O)N3)NC(=O)C4=CC=CN(C4=O)CC5=CC(=C(C=C5)F)F
Procedure, shortened: (§1)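 Dounce homogenisation of K562 pellets in PBS pH 7.4 with 1 mM MgCl2 produced a crude extract, used at 1 mg/mL protein. Exposure to 10 μM compound lasted 30 min, and aliquots were then heated for 3 min across 48°C-58°C, pooled and brought to 0.5% NP-40 at 4°C. The supernatant after 21,000xg for 90 min was quantified by TMTpro 16plex LC-MS/MS with channel sums equalised. Duplicate values are given as log-two fold change in thermal stability relative to solvent controls.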

[2] = compound: CC1=C(SC2=C1C(=N[C@H](C3=NN=C(N32)C)CC(=O)N)C4=CC=C(C=C4)Cl)C
Procedure, shortened: as §1

[3] = compound: CC1=C2C(=CC=C1)N=C(N(C2=O)C3=CC=CC=C3C)CN4C=NC5=C(N=CN=C54)N
Procedure, shortened: as §1

[4] = compound: Cc1sc2c(c1C)C(c1ccc(Cl)cc1)=N[C@@H](CC(=O)OC(C)(C)C)c1nnc(C)n1-2
Procedure, shortened: as §1

[5] = compound: c1ccc([C@@H]2C[C@H]2NC2CCNCC2)cc1
Procedure, shortened: as §1

Measured: log2 fold change

INTS8 (UniProt Q75QN2)
inactive: [1] 0.021 | [2] -0.085 | [3] -0.002 | [4] 0.023 | [5] 0.081

INF2 (UniProt Q27J81)
inactive: [1] 0.016 | [2] 0.017 | [3] 0.015 | [4] -0.014 | [5] -0.06

HSPA8 (UniProt P11142)
Sequence of UniProt P11142 (P11142 whole entry, looked up): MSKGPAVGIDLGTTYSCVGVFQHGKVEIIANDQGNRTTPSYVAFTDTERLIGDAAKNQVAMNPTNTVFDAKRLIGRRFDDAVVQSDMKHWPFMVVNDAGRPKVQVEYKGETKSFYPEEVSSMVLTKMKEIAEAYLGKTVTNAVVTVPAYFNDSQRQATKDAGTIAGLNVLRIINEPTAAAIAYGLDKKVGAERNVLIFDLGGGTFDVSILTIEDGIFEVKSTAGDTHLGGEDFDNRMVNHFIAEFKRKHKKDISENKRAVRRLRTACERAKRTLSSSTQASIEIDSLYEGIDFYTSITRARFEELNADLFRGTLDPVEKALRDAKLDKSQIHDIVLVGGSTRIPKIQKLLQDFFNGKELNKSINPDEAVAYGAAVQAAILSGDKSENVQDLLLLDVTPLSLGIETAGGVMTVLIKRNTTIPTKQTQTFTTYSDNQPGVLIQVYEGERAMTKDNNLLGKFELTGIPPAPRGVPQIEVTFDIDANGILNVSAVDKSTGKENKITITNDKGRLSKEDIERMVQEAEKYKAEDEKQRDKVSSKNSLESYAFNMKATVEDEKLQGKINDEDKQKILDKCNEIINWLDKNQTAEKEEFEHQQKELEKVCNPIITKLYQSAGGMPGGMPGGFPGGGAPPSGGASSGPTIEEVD
inactive: [1] 0.002 | [2] -0.014 | [3] -0.004 | [4] -0.004 | [5] 0.006

GPA33 (UniProt Q99795)
inactive: [1] 0.007 | [2] 0.024 | [3] 0.006 | [4] -0.248
active: [5] -0.514

HMGB2 (UniProt P26583)
inactive: [1] 0.022 | [2] -0.069 | [3] -0.03 | [4] 0.036 | [5] 0.161

GSTM2 (UniProt P28161)
inactive: [1] -0.007 | [2] 0.03 | [3] -0.048 | [4] -0.037 | [5] 0.051

GTF2I (UniProt P78347)
inactive: [1] -0.026 | [2] 0 | [3] 0.009 | [4] 0.015 | [5] 0.061

HACE1 (UniProt Q8IYU2)
Sequence of UniProt Q8IYU2 (Q8IYU2 whole entry, looked up): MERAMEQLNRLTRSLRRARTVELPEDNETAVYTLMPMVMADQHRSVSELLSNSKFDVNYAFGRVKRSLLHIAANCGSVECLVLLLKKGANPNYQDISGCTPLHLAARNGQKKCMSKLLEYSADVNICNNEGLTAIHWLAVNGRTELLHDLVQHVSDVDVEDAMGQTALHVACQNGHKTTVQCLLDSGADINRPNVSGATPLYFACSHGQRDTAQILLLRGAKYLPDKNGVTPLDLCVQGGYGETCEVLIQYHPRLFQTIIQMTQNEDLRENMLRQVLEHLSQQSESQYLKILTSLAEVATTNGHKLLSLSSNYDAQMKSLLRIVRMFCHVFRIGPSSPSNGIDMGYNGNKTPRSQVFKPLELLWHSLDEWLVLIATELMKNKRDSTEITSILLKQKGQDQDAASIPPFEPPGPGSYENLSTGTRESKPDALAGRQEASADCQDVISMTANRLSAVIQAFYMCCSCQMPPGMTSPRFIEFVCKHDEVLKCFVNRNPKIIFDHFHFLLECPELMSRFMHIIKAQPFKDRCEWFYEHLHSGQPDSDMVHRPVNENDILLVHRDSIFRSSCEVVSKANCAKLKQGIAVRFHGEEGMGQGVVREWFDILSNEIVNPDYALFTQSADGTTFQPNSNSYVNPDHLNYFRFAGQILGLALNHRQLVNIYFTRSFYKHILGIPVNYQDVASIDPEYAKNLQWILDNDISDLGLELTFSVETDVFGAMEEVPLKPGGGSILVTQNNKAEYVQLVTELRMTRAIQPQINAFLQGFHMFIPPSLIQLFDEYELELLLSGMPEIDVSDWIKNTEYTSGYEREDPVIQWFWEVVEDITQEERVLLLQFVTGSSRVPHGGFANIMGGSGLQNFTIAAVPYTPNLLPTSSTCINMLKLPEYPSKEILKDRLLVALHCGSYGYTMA
inactive: [1] -0.03 | [2] 0.08 | [3] 0.07 | [4] -0.115 | [5] -0.377

GRK6 isoform 2 (UniProt P43250)
inactive: [1] 0.086 | [2] -0.034 | [3] -0.135 | [4] 0.084 | [5] -0.018

KCTD20 (UniProt Q7Z5Y7)
inactive: [1] -0.031 | [2] -0.011 | [3] 0.097 | [4] -0.009 | [5] 0.078

KDM6A (UniProt O15550)
Sequence of UniProt O15550 (O15550 whole entry, looked up): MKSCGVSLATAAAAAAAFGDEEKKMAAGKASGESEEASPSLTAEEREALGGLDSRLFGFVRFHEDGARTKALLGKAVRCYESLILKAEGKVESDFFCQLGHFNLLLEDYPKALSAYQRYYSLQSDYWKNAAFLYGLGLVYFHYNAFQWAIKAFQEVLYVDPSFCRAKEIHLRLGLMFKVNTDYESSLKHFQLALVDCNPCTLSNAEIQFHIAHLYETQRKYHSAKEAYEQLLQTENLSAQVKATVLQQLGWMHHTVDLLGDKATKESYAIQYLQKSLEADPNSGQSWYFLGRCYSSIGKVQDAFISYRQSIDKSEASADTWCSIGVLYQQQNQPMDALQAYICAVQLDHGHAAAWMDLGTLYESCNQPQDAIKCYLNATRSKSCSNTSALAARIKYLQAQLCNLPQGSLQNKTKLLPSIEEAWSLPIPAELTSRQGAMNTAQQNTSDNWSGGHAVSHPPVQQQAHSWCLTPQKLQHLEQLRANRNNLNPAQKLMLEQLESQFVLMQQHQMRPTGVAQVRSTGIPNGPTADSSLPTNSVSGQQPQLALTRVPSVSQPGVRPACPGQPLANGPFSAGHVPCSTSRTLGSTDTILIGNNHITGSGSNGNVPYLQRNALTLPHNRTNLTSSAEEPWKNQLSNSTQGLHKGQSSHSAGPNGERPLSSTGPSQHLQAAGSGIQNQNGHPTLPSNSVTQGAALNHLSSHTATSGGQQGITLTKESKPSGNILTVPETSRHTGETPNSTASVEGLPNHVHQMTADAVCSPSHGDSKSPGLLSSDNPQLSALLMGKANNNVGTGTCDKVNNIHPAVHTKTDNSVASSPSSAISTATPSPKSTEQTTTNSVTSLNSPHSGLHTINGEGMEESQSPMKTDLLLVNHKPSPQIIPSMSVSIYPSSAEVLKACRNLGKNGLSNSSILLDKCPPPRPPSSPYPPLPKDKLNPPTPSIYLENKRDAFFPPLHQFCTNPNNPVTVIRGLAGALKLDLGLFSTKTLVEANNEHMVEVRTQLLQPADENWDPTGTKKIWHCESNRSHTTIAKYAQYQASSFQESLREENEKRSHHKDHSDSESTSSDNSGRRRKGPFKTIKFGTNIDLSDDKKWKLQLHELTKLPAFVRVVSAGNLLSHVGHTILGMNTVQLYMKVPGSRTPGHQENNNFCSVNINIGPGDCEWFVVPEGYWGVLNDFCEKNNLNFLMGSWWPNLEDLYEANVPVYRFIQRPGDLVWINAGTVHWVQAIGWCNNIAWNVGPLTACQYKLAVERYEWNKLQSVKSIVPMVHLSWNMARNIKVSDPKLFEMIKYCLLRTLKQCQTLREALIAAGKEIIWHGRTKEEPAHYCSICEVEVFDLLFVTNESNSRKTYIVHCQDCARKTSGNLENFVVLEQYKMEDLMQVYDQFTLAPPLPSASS
inactive: [1] -0.024 | [2] -0.019 | [3] 0.049 | [4] -0.03 | [5] 0.008

HAUS4 (UniProt Q9H6D7)
inactive: [1] -0.009 | [2] -0.043 | [3] 0.019 | [4] 0.019 | [5] 0.02

HDAC3 (UniProt O15379)
inactive: [1] -0.035 | [2] 0.009 | [3] 0.006 | [4] 0.044 | [5] 0.014

IARS2 (UniProt Q9NSE4)
inactive: [1] 0.004 | [2] 0.013 | [3] -0.006 | [4] 0.028 | [5] 0.119

HK1 isoform 2 (UniProt P19367)
inactive: [1] -0.017 | [2] 0.017 | [3] -0.002 | [4] 0.016 | [5] 0.016

HDAC1 (UniProt Q13547)
inactive: [1] -0.04 | [2] 0.02 | [3] 0.001 | [4] -0.025 | [5] -0.015

H4C1 (UniProt P62805)
inactive: [1] -0.063 | [2] 0.037 | [3] -0.031 | [5] 0.125
active: [4] 0.664

IRAK1 (UniProt P51617)
inactive: [1] -0.146 | [2] -0.028 | [3] -0.001 | [4] 0.004 | [5] 0.026

GMIP (UniProt Q9P107)
inactive: [1] 0.023 | [2] -0.04 | [3] -0.04 | [4] -0.018 | [5] 0.054

GRK2 (UniProt P25098)
inactive: [1] -0.05 | [2] 0.009 | [3] 0.03 | [4] 0.007 | [5] -0.008

IL18R1 (UniProt Q13478)
active: [1] -0.612
inactive: [2] -0.103 | [3] 0.119 | [4] -0.094 | [5] 0.052

IARS (UniProt P41252)
inactive: [1] -0.027 | [2] 0.026 | [3] 0.025 | [4] 0.066 | [5] 0.047

GLYR1 (UniProt Q49A26)
inactive: [1] -0.179 | [2] 0.066 | [3] -0.128 | [4] 0.142 | [5] 0.043

HAUS6 (UniProt Q7Z4H7)
inactive: [1] 0 | [2] -0.012 | [3] 0.021 | [4] 0.005 | [5] 0.041

INPPL1 (UniProt O15357)
Sequence of UniProt O15357 (O15357 whole entry, looked up): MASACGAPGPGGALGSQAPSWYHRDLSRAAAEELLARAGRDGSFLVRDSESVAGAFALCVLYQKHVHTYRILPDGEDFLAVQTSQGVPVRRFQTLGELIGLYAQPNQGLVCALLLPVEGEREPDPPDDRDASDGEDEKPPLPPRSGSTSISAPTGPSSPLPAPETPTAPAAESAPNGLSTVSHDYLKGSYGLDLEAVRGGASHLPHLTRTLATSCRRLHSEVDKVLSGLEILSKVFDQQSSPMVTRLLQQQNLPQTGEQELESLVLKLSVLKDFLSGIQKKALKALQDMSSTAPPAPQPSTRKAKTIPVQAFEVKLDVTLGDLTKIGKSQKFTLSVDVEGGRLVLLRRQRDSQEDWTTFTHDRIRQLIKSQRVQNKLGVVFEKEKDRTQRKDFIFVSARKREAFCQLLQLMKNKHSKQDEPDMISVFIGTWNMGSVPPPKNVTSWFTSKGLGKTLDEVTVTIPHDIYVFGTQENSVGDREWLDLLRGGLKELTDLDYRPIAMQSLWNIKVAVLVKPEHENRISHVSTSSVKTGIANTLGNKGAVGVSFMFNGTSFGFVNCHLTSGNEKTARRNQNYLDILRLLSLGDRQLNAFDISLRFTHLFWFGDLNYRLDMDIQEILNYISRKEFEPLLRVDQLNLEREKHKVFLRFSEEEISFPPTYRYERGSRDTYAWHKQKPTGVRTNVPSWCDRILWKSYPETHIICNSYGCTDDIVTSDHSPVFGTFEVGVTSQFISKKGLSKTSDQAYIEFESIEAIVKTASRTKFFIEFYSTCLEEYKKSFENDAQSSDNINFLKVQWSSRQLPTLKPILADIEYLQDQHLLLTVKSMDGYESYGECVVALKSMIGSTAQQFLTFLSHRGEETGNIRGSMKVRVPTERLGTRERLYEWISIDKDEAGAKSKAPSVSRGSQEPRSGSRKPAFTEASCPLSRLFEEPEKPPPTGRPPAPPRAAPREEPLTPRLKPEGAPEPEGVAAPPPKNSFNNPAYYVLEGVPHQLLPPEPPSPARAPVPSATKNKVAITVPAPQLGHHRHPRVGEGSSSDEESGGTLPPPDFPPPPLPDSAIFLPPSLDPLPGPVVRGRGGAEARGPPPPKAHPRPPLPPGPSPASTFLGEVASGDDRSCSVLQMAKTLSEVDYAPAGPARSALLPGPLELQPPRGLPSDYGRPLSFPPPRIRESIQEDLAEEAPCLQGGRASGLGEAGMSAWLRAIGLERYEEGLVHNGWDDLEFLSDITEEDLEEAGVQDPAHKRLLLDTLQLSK
inactive: [1] 0.014 | [2] 0.029 | [3] -0.021 | [4] 0.012 | [5] 0.021

ISY1 isoform 1 (UniProt Q9ULR0)
inactive: [1] 0.016 | [2] 0 | [3] 0.001 | [4] -0.12 | [5] -0.004

ILRUN (UniProt Q9H6K1)
inactive: [1] 0.078 | [2] -0.021 | [3] 0.03 | [4] 0.009 | [5] 0.028

HMGCS1 (UniProt Q01581)
inactive: [1] 0.043 | [2] -0.022 | [3] 0.02 | [4] 0.003 | [5] -0.009

KIAA0930 isoform 2 (UniProt Q6ICG6)
inactive: [1] 0.3 | [2] -0.034 | [3] -0.051 | [4] 0.07 | [5] 0.031

IFNGR1 (UniProt P15260)
inactive: [1] 0.094 | [2] 0.083 | [3] 0.142 | [4] -0.299 | [5] -0.479

GPR108 (UniProt Q9NPR9)
inactive: [1] 0.059 | [2] -0.053 | [3] 0.005 | [4] -0.066 | [5] 0.014

KDM5B isoform 2 (UniProt Q9UGL1)
inactive: [1] -0.07 | [2] 0.117 | [3] 0.018 | [4] 0.07 | [5] -0.229

GIT1 (UniProt Q9Y2X7)
inactive: [1] 0.013 | [2] -0.008 | [3] 0.009 | [4] 0.093 | [5] 0.073

GOLPH3L (UniProt Q9H4A5)
inactive: [1] -0.046 | [2] 0.005 | [3] 0.022 | [4] -0.009 | [5] 0.021

HDGFL2 isoform 2 (UniProt Q7Z4V5)
inactive: [1] 0.051 | [2] -0.014 | [3] 0.01 | [4] -0.076 | [5] -0.212

GOLGA1 (UniProt Q92805)
inactive: [1] -0.042 | [2] 0.045 | [3] 0.026 | [4] -0.057 | [5] 0.009

HEATR3 (UniProt Q7Z4Q2)
inactive: [1] -0.101 | [2] 0.022 | [3] 0.008 | [4] -0.024 | [5] 0.028

GLUL (UniProt P15104)
inactive: [1] -0.011 | [2] -0.063 | [3] -0.085 | [4] 0.031 | [5] 0.053

HAUS5 (UniProt O94927)
inactive: [1] 0.043 | [2] 0.02 | [3] 0.003 | [4] -0.055 | [5] 0.089

HNRNPLL (UniProt Q8WVV9)
inactive: [1] 0.018 | [2] 0.028 | [3] 0.007 | [4] 0.022 | [5] 0.036

HMBOX1 isoform 5 (UniProt Q6NT76)
inactive: [1] 0.016 | [2] -0.008 | [3] 0.055 | [4] 0.027 | [5] -0.114

KBTBD4 isoform 2 (UniProt Q9NVX7)
inactive: [1] -0.014 | [2] -0.003 | [3] -0.106 | [4] -0.025 | [5] 0.016

HNRNPD isoform 2 (UniProt Q14103)
inactive: [1] 0.059 | [2] -0.015 | [3] -0.01 | [4] 0.018 | [5] 0.125

HADH isoform 2 (UniProt Q16836)
inactive: [1] 0.012 | [2] 0.004 | [3] -0.047 | [4] 0.013 | [5] 0.086

HDAC6 (UniProt Q9UBN7)
inactive: [1] 0.029 | [2] 0.036 | [3] -0.017 | [4] -0.007 | [5] 0.042

HMGA1 (UniProt P17096)
Sequence of UniProt P17096 (P17096 whole entry, looked up): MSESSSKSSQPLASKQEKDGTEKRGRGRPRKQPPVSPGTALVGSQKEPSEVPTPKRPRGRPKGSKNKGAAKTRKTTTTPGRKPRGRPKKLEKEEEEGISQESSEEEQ
inactive: [1] 0.009 | [2] 0.024 | [3] 0.011 | [4] -0.031 | [5] -0.135

HELQ (UniProt Q8TDG4)
inactive: [1] 0.033 | [2] 0.028 | [3] 0.005 | [4] -0.004 | [5] -0.074

KARS1 (UniProt Q15046)
inactive: [1] 0.005 | [2] 0.019 | [3] 0.002 | [4] 0.045 | [5] 0.045

HSD17B12 (UniProt Q53GQ0)
inactive: [1] -0.127 | [2] -0.006 | [3] 0.059 | [4] 0.031 | [5] -0.108

GTF2H4 (UniProt Q92759)
inactive: [1] -0.08 | [2] 0.044 | [3] 0.039 | [4] 0.015 | [5] 0.02

GOLGA6B (UniProt A6NDN3)
inactive: [1] -0.041 | [2] 0.006 | [3] 0.009 | [4] -0.123 | [5] 0.012

KCT2 (UniProt Q8NC54)
Sequence of UniProt Q8NC54 (Q8NC54 whole entry, looked up): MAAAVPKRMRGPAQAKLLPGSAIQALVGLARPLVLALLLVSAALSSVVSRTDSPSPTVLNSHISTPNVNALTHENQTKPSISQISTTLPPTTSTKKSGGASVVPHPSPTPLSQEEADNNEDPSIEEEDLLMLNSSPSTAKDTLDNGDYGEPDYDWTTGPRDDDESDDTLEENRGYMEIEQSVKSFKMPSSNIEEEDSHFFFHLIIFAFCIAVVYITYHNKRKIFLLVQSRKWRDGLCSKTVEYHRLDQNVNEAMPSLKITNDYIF
inactive: [1] 0.069 | [2] -0.008 | [3] -0.05 | [4] -0.033 | [5] -0.173

IRAK4 (UniProt Q9NWZ3)
Sequence of UniProt Q9NWZ3 (Q9NWZ3 whole entry, looked up): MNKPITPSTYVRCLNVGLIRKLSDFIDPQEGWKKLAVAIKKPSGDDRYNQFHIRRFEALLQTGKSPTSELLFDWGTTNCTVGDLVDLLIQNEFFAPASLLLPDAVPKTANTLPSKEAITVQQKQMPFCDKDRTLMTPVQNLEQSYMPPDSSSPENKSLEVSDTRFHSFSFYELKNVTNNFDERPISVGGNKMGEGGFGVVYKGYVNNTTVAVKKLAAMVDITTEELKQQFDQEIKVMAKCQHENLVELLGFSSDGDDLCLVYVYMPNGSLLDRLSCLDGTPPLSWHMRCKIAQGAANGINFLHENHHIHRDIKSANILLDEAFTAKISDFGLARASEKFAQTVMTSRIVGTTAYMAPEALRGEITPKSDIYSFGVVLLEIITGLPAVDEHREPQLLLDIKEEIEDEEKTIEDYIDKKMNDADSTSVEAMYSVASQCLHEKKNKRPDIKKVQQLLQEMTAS
inactive: [1] -0.02 | [2] -0.014 | [3] 0.022 | [4] -0.08 | [5] -0.024
